Screens (PubChem)
U2OS ROS induce: ROS inducers in U2OS cancer cells, primary screen, cell-based, H2DCF-DA fluorescence; U2OS ROS induction; ROS induction (% of piperlongumine), % at 10 µM; 46,000 compounds, 2% hits; AID 624156, 2012; in the data active means ROS induction above about 79%, passing the limit was not always enough
Each line names hits and unclear results; the compound was inactive in the other large screens. The full list was thinned out, with hits kept by preference.

C[C@H]1CN([C@@H](C)CO)C(=O)c2cccc(NS(=O)(=O)c3ccc(F)cc3)c2O[C@@H]1CN(C)Cc1ccc(Oc2ccccc2)cc1	U2OS ROS induce 104
Cc1cccc(C(=O)NCCCn2ccnc2)c1	none
Cc1cccc(CN2C(=O)/C(=C\c3ccc(C(=O)N4CCCC4)cc3)Oc3ccccc32)c1	none
COc1ccc(NC(=O)Nc2ccc3c(c2)C(=O)N([C@H](C)CO)C[C@H](C)[C@H](CN(C)C(=O)Nc2ccc(OC)cc2)OCCCC[C@@H](C)O3)cc1	none
COc1cccc(CN(C)C[C@H]2OCc3cnnn3CCCC(=O)N([C@H](C)CO)C[C@H]2C)c1	none
C[C@H]1CN([C@@H](C)CO)C(=O)c2cc(NS(=O)(=O)c3ccc(Cl)cc3)ccc2O[C@@H]1CN(C)Cc1ccc(C(F)(F)F)cc1	U2OS ROS induce 81
Cc1cc(C(=O)Nc2cccc3c2O[C@H](CN(C)Cc2ccc(Oc4ccccc4)cc2)[C@H](C)CN([C@@H](C)CO)C3=O)n(C)n1	none
CCOc1ccc2nc(SCc3nc4ccccc4[nH]3)sc2c1	none
O=C(CCc1ccccc1)NCCN1CCN(C(=O)CCc2ccccc2)CC1	none
COc1cccc(-c2nnc(-c3ccccc3NS(=O)(=O)c3ccc(Cl)cc3)o2)c1	none
COc1ccc(CN(C)C[C@H]2OCCCC[C@@H](C)Oc3ccc(NC(=O)Nc4ccc(OC)cc4)cc3C(=O)N([C@H](C)CO)C[C@@H]2C)cc1	U2OS ROS induce 122
C[C@@H]1CN([C@@H](C)CO)C(=O)c2cccc(NC(=O)CCCCCC(=O)Nc3ccccc3N)c2O[C@H]1CN(C)Cc1ccc(Cl)c(Cl)c1	U2OS ROS induce 154
COc1ccc(Cl)c(C(=O)OCC(=O)Nc2ccc(F)cc2)c1	none
C[C@H](CO)N1C[C@H](C)[C@@H](CN(C)Cc2ccc(-c3ccccc3)cc2)Oc2c(NS(=O)(=O)c3cccs3)cccc2C1=O	U2OS ROS induce 89
C=C1C(=O)O[C@H]2[C@H]1[C@@H](OC(=O)/C(C)=C\C)C(OC(C)=O)/C(C(=O)OC)=C\CC[C@@]1(C)O[C@H]21 (stereo partly specified)	U2OS ROS induce 98
O=C(CSc1nnc(-c2ccccc2)c(-c2ccccc2)n1)NCCC1=CCCCC1	none
COc1ccc(NC(=O)Nc2ccc3c(c2)C(=O)N([C@H](C)CO)C[C@H](C)[C@H](CN(C)Cc2ccc(C(=O)O)cc2)OCCCC[C@@H](C)O3)cc1	none
Cc1noc(C)c1S(=O)(=O)Nc1cccc2c1O[C@@H](CN(C)Cc1ccc(Oc3ccccc3)cc1)[C@@H](C)CN([C@H](C)CO)C2=O	none
Cc1c(Cl)cccc1NC(=O)N1CC(C)Sc2ccccc21 (stereo unspecified)	none
Cn1c2c(c3cc(C4CCCCC4)ccc31)C(=O)CCC2	none
c1cc(-c2nc3ccccc3s2)nc(-c2nc3ccccc3s2)c1	none
CC1CCN(Cc2ccc(NC(=O)Nc3cccs3)cc2)CC1	none
Cc1ccc(S(=O)(=O)Nc2ccc3c(c2)CC(=O)N([C@H](C)CO)C[C@@H](C)[C@H](CN(C)C(=O)Nc2ccc4c(c2)OCO4)O3)cc1	none
COc1ccc(CN(C)C[C@@H]2OCCCC[C@@H](C)Oc3ccc(NC(=O)Nc4ccc(C(F)(F)F)cc4)cc3C(=O)N([C@H](C)CO)C[C@@H]2C)cc1	none
COC(=O)c1ccccc1NC(=O)c1ccc(Cn2cc(Cl)cn2)cc1	none
Cc1ccc(S(=O)(=O)Nc2ccc3c(c2)CC(=O)N([C@H](C)CO)C[C@@H](C)[C@@H](CN(C)Cc2ccc(C(F)(F)F)cc2)O3)cc1	none
Cc1ccc(C)c(NC(=O)CC(Cc2ccccc2)C(=O)O)c1 (stereo unspecified)	none
O=C(COc1ccc2ccccc2c1Br)NC1CCCCC1	none
COc1ccc(S(=O)(=O)Nc2cccc3c2O[C@@H](CN(C)Cc2ccc(-c4ccccc4)cc2)[C@H](C)CN([C@@H](C)CO)C3=O)cc1	none
Cc1cc(=O)oc(C)c1C(=O)Nc1ccccc1C(=O)N1CCCCC1	none
Cc1onc(-c2ccccc2)c1CNC(=O)NC1CCN(C(=O)OCc2ccccc2)CC1	none
COc1ccc(CN(C)C[C@@H]2OCCCC[C@@H](C)Oc3ccc(NS(=O)(=O)c4ccc(C)cc4)cc3C(=O)N([C@H](C)CO)C[C@@H]2C)cc1	U2OS ROS induce 128
O=c1c2cnn(-c3ccccc3)c2ncn1C/C=C/c1ccccc1	none
COc1ccc(S(=O)(=O)Nc2cccc3c2O[C@@H](CN(C)Cc2ccc(Oc4ccccc4)cc2)[C@H](C)CN([C@H](C)CO)C3=O)cc1	none
O=C(O)COc1ccc(/C=C2\SC(=O)N(Cc3ccc(F)cc3)C2=O)cc1	none
O=C(NC1CC1)c1cccc(C(F)(F)F)c1	none
CC(C)NC(=O)c1ccccc1N	none
Cc1nc(-c2sc3ccc(Cl)cc3c2C)cs1	none
COc1ccccc1NCC(=O)NN	none
COC(=O)c1c(NC(=O)c2ccccc2)sc2c1CCC2	none
C[C@@H]1CN([C@@H](C)CO)C(=O)c2cccc(NS(=O)(=O)c3ccc(F)cc3)c2O[C@H]1CN(C)Cc1ccc(Oc2ccccc2)cc1	none
CC(C)NC(=O)N(C)C[C@@H]1Oc2ccc(NC(=O)Nc3ccc4c(c3)OCO4)cc2CC(=O)N([C@H](C)CO)C[C@@H]1C	none
CC(C)NC(=O)Nc1ccc2c(c1)CC(=O)N([C@@H](C)CO)C[C@@H](C)[C@@H](CN(C)C(=O)Nc1ccc3c(c1)OCO3)O2	U2OS ROS induce 111.1
Clc1ccc(CSc2ncccn2)cc1	U2OS ROS induce 93.7
COc1cccc(NC(=O)N(C)C[C@@H]2OCc3cn(nn3)CCCC(=O)N([C@H](C)CO)C[C@H]2C)c1	U2OS ROS induce 107.7
COc1cc(N=C(C)c2c(C)[nH]n(-c3nc4ccccc4s3)c2=O)cc(OC)c1	none
NNC(=O)C1CCC(c2ccc(Cl)cc2)CC1 (stereo unspecified)	none
Cc1ccc(Cn2c(=N)n(CC(=O)O)c3ccccc32)cc1	none
Cc1cc(C(=O)Nc2cccc3c2O[C@@H](CN(C)Cc2ccc(Oc4ccccc4)cc2)[C@H](C)CN([C@H](C)CO)C3=O)n(C)n1	U2OS ROS induce 105.7
c1ccc(Cn2c(-c3ccccc3)nc3ccccc32)cc1	none
Cc1ccc(NC(=O)N2CCC(N(C)C(C)C)CC2)cc1C	none
COC(=O)C1=CN(C(C(=O)OC)c2ccccc2)C=C(C(=O)OC)C1c1ccc(F)cc1 (stereo unspecified)	none
CCc1ccc(-c2csc(Nc3ccc(S(=O)(=O)Nc4cc(OC)nc(OC)n4)cc3)n2)cc1	none
O=CNc1nonc1NC(=O)c1ccccc1Cl	none
Cc1sc2ncnc(N3CCN(c4cccc(C(F)(F)F)c4)CC3)c2c1C	none
C[C@@H]1CN([C@@H](C)CO)C(=O)c2cccc(NC(=O)CCCCCC(=O)Nc3ccccc3N)c2O[C@H]1CN(C)Cc1ccccc1	none
C[C@H](CO)N1C[C@H](C)[C@H](CN(C)C(=O)Nc2ccc3c(c2)OCO3)Oc2ccc(NS(=O)(=O)c3ccccc3)cc2CC1=O	none
O=C(Nc1cccc(-c2nc3ccccc3[nH]2)c1)c1ccccc1	none
CCOc1cccc2cc(-c3nc4ccccc4s3)c(=O)oc12	none
Cc1noc(C)c1S(=O)(=O)Nc1cccc2c1O[C@H](CN(C)Cc1ccc(-c3ccccc3)cc1)[C@H](C)CN([C@@H](C)CO)C2=O	U2OS ROS induce 122
CCOC(=O)c1c(C(C)(C)C)oc2ccc(OCc3ccc(C(=O)OC)cc3)cc12	none
